The values below come from PubChem BioAssay (Tox21).

A number with no mark means an inactive call. The source made the active and inactive calls. The call rests on the fitted dose curve; in most records, active means well fitted curve in the direction sought with a large enough effect in the repeat runs; inconclusive means weak or mixed curves; inactive means flat fitted curve, though single readings scatter.
On the % scale 0 is the no-effect control and ±100 the full control effect.

The test is described as follows: qHTS assay to test for compound auto fluorescence at 535 nm (green) in HEK293 cell free culture (AID 720682). To be noted: cell-free medium, green autofluorescence 485/535 nm, hits give high values; series mostly up to 91.3 µM. The text has this:
U.S. Tox21 Program National Center for Advancing Translational Sciences [NCATS] NIH Chemical Genomics Center [NCGC] U.S. Environmental Protection Agency [EPA] National Institutes of Environmental Health Sciences [NIEHS] National Toxicology Program [NTP] U.S. Food and Drug Administration [FDA] Tox21 Assay Overview: Compound auto fluorescence often interferes with screening of the compound library against various biological targets and signaling pathways. Some of these compounds may have fluorophoric properties. Such properties may interfere with the assay outputs resulting in false positives and/or negatives. To decrease such complications and ensure the compound activities are relevant in terms of biological response, the Tox21 10K compound library was screened for auto fluorescence. From the fluorophores used as reporter signals in our screening assays, the auto fluorescence equivalencies of compounds against three fluorophores have been evaluated: Triamterene, Fluorescein and Rose Bengal sodium for blue, green and red fluorescence, respectively. The fluorescence intensities were measured using Excitation/Emission wavelengths at 405/460nm, 485/535nm and 540/590nm for blue, green and red labels, respectively. This assay includes the green fluorescence data.
Tox21 Assay Protocol Summary: 5 uL of culture medium (DMEM containing 10% FBS) per well was dispensed into black wall/clear bottom 1536-well plates using a Multidrop Combi Dispenser (ThermoFisher Scientific, Waltham, MA). After 23 nL compound or DMSO vehicle was transferred into assay plate by a pintool work station (Kalypsys, San Diego, CA), fluorescence intensities in the assay plates were measured by an Envision (PerkinElmer, Shelton, CT) plate reader using three labels for measuring blue, green and red fluorescence at […] 460, 535 and 590nm respectively.
(In general: Quantitative high-throughput screening tests each substance at several concentrations.)
Turning to `[Ca+2]`, the outcome was inactive.

For the molecule `N[C@@H](CCC(=O)O)C(=O)O`, the outcome was inactive.

Consider `CC1=C(C/C=C(\C)CCC[C@H](C)CCC[C@H](C)CCCC(C)C)C(=O)c2ccccc2C1=O`, for which the result was inactive.

Consider `COc1cc(C(=O)OC(COCCC(C)C)CN2CCOCC2)cc(OC)c1OC` (stereo not given), for which the result was inactive.

Regarding `CC(C(=O)O)c1cccc(Oc2ccccc2)c1` (stereo not given), the activity change is 0.0987% [at 18.6 µM].

Regarding `O=S(=O)(O)c1cccc(S(=O)(=O)O)c1`, the call was inactive.

Take `CO/N=C(\C(=O)N[C@@H]1C(=O)N2C(C(=O)O)=C(CSc3nc(=O)c(O)nn3C)CS[C@H]12)c1csc(N)n1`: the outcome was inactive.

As to `CC(=O)NC(=O)c1ccccc1O`, the outcome was inactive.

`CC(=O)c1ccc2ccccc2c1`: the molecule was called inactive.

As to `O=[N+]([O-])c1ccc(/C=N\O)o1`, the molecule was called inactive.

With `C=COC(=O)C(C)(CC)CCC(C)C` (stereo not given), the outcome was inactive.

Regarding `CC(C)CC(C)(N)C#N` (stereo not given), the call was inactive.

Take `CN1C(C)(C)CC(O)CC1(C)C`: the call was inactive.

As to `NC(CCC(=O)O)C(=O)O` (stereo not given), the outcome was inactive.

Take `O=CN(CCO)CCO`: the outcome was inactive.

Regarding `CO[C@@]1(NC(=O)CSC[C@@H](N)C(=O)O)C(=O)N2C(C(=O)O)=C(CSc3nnnn3C)CS[C@@H]21`, the molecule was called inactive.

For `CN(C)C(=O)Oc1cccc([N+](C)(C)C)c1`, the call was inactive.

`C[N+](C)(C)CCCCCCCCCC[N+](C)(C)C`: the call was inactive.

As to `CN1CCC(=C2c3ccccc3CCc3cccnc32)CC1`, the molecule was classed as inactive.

Consider `CN1[C@@H]2CC[C@H]1CC(OC(=O)C(O)c1ccccc1)C2` (stereo not given in full), for which the outcome was inactive.

In the case of `CN1CCN(c2cc3c(nn2)Oc2ccccc2N3C)CC1`, the call was inactive.

On to `O=C(CO)[C@@H](O)[C@H](O)[C@H](O)CO`, for which the molecule was classed as inactive.

`COc1cc(C(=O)NCc2ccc(OCCN(C)C)cc2)cc(OC)c1OC`: the activity change was -0.0621% [at 18.6 µM].

Turning to `CCOc1ccccc1OCC`, the call was inactive.

`FB(F)F`: the molecule was called inactive.

As for `Clc1cc(Cl)cc(Cl)c1`, the molecule was called inactive.

On to `Cc1ccc(-c2ncc(Cl)cc2-c2ccc(S(C)(=O)=O)cc2)cn1`, for which the molecule was classed as inactive.

Turning to `CN(C)CCCN(C)CCCN(C)C`, the call was inactive.

`CC1OC1C1CCC2(C)OC2C1` (stereo not given): the outcome was inactive.

Regarding `CCCCS(=O)(=O)N[C@@H](Cc1ccc(OCCCCC2CCNCC2)cc1)C(=O)O`, the molecule was classed as inactive.

With `C=CC(=O)OCCCl`, the outcome was inactive.

In the case of `CC(=O)c1ccccc1[N+](=O)[O-]`, the molecule was classed as inactive.

Turning to `CCOC(=O)COC(=O)c1ccccc1C(=O)OCC`, the molecule was classed as inactive.

For the molecule `NC(=O)N[C@@H](CCC(=O)O)C(=O)O`, the molecule was classed as inactive.

For `O=C(c1ccccc1)C1(O)CCCCC1`, the molecule was classed as inactive.

Take `CC1=NS(=O)(=O)c2cc(Cl)ccc2N1`: the call was inactive.

For `c1ccc(CCc2ccccc2)cc1`, the call was inactive.

Turning to `C=CN1CCCCCC1=O`, the result was inactive.

On to `CCCCN(CCC(=O)OCC)C(C)=O`, for which the outcome was inactive.

Regarding `c1coc(CNc2ncnc3nc[nH]c23)c1`, the molecule was called inactive.
